hcDAF-12 act: activators of H. contortus DAF-12 nuclear receptor. HEK293 hcDAF-12 lit1-tk-luc reporter, luminescence; 0% DMSO, 100% Δ7-dafachronic acid. activation, % at 6.8 µM. 1.4% of 370,000 active;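 active = activation above the mean of all tested compounds plus 3 SD, cut at about 5.5% in these data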;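 also: 100% = response to 3 µM Δ7-dafachronic acid high control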
hgDAF-12 ag: activates the H. glycines DAF-12 receptor ligand-binding domain; 1.8% of 370,000 active; activation, % at 6.8 µM; HEK293 GAL4-hgDAF12 UAS-luciferase reporter, agonist luminescence; normalized to butyrate control; AID 687014;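 active = activation above a cutoff set at the mean of all screened compounds plus 3 SD, cut at about 10% in these data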;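 also: 0% = DMSO wells and 100% = sodium butyrate wells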
DAX1 inh-1: inhibitors of DAX1 repression of SF-1 activated StAR promoter | HEK293T StAR-luciferase reporter, SF-1/DAX-1 repression relief | inhibition, % at 6.8 µM | 1.1% of 370,000 active;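 active = inhibition above the mean over all tested compounds plus 3 SD, cut at about 3.6% in these data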;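 also: 0% = DAX-1 cells with DMSO and 100% = cells lacking DAX-1 with DMSO; higher inhibition means more luminescence from relief of DAX-1 repression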
DAX1 inh-2: NR0B1 (DAX1) inhibition | P51843 | HEK293 Gal4-DAX1 luciferase reporter, luminescence | inhibition, % at 6.75 µM | 0.99% of 340,000 active | AID 504766;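 active = inhibition above the mean over all tested compounds plus 3 SD, cut at about 4.2% in these data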;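 also: 0% = DAX1-transfected cells with DMSO and 100% = empty-vector control cells with DMSO; inhibition shows as a rise in luminescence from relieved DAX1 repression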
Target sequence (P51843 207-470 limits assumed): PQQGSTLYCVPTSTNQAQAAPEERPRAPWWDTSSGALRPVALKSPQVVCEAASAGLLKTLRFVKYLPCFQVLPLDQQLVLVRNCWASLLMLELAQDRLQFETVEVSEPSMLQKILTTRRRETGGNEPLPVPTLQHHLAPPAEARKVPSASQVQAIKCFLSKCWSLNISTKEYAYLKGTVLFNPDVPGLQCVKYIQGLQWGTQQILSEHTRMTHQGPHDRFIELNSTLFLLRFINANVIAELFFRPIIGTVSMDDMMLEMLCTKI
ssDAF12 agonist: activators of S. stercoralis DAF-12 nuclear receptor; HEK293 ssDAF-12/GRIP1 lit1-tk-luc reporter, luminescence; % of 3 µM dafachronic acid response; 1% of 370,000 active; AID 652126; activation, % at 6.8 µM;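 active = activation above the mean over all tested compounds plus 3 SD, cut at about 0.9% in these data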;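 also: 0% = DMSO-only wells and 100% = 3 µM delta7-dafachronic acid wells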
LXR ag: counter-screen for hcDAF-12 agonists: agonists of human LXR-beta. shares compounds with hcDAF-12 act. activation, % at 6.8 µM. HEK293 Gal4-LXR tk-luc reporter, luminescence, 24 h; normalized: DMSO 0%, positive control 100%. 3,400 tested, under 10 active;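 active = mean percent activation of the reporter above a cutoff set as the average over tested compounds plus their standard deviation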
hcDAF12 ag: confirmation of H. contortus DAF-12 agonists | shares compounds with hcDAF-12 act | 61% of 3,400 active | activation, % at 6.8 µM | HEK293 hcDAF-12 lit1-tk-luc reporter, luminescence; % of Δ7-dafachronic acid response;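 active = mean activation across triplicate tests above the threshold derived from the earlier primary screen, cut at about 5.5% in these data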;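 also: 0% = DMSO only wells and 100% = 3 µM Δ7-dafachronic acid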
Numbers without * were called inactive. Most compounds without a hit are left out; they make up all but 4.1% or so of the library.

Results for Cc1cc(=O)oc(C)c1C(=O)Nc1cccnc1Cl ?
hcDAF-12 act: 3; hgDAF-12 ag: 1; DAX1 inh-1: 0; DAX1 inh-2: 1; ssDAF12 agonist: -1

What do the screens show for `COc1ccc(NC(=O)c2c(Cl)n(C)c3ccccc23)cc1`?
hcDAF-12 act: 8.2*; hgDAF-12 ag: 7; DAX1 inh-1: -1; DAX1 inh-2: -2; ssDAF12 agonist: 1.0*; LXR ag: 0; hcDAF12 ag: 6.9*

Results for CS(=O)(=O)N1N=C(c2ccccc2)CC1c1ccc2c(c1)OCO2 (stereo unspecified) ?
hcDAF-12 act: 7.0*; hgDAF-12 ag: 7; DAX1 inh-1: 1; DAX1 inh-2: 2; ssDAF12 agonist: 1; LXR ag: 0; hcDAF12 ag: 7.4*

How did CCc1ccc(N=Nc2ccc(O)c3[nH]cnc23)cc1 do in these assays?
hcDAF-12 act: 7.8*; hgDAF-12 ag: 8; DAX1 inh-1: 1; DAX1 inh-2: 5.3*; ssDAF12 agonist: 1.0*; LXR ag: 0; hcDAF12 ag: 8.6*

What do the screens show for `Nc1c(-c2ccccc2)n[nH]c1-c1ccccc1`?
hcDAF-12 act: 7.0*; hgDAF-12 ag: 8; DAX1 inh-1: 1; DAX1 inh-2: -1; ssDAF12 agonist: -1; LXR ag: 1; hcDAF12 ag: 7.7*

What do the screens show for `Cn1cccc1/C=C1\CCc2ccccc2C1=O`?
hcDAF-12 act: 10*; hgDAF-12 ag: 10; DAX1 inh-1: 3; DAX1 inh-2: -4; ssDAF12 agonist: 0; LXR ag: 1; hcDAF12 ag: 11*

How did O=C(Nc1cccc2ccccc12)c1ccc2sc([C@@H]3O[C@H](CO)[C@@H](O)[C@H]3O)nc2c1 do in these assays?
hcDAF-12 act: 0; hgDAF-12 ag: 6; DAX1 inh-1: 1; ssDAF12 agonist: -1

What do the screens show for `Cc1cccc(-c2cc3nc(C)cc(C)n3n2)c1`?
hcDAF-12 act: 8.6*; hgDAF-12 ag: 8; DAX1 inh-1: 3; DAX1 inh-2: 1; ssDAF12 agonist: 1.6*; LXR ag: 1; hcDAF12 ag: 11*

How did CCC1CCCCN1CCCNC(=O)Cn1c2ccccc2c2nc(=O)cc(C)n21 (stereo unspecified) do in these assays?
hcDAF-12 act: 8.2*; hgDAF-12 ag: 2; DAX1 inh-1: 1; DAX1 inh-2: 0; ssDAF12 agonist: 0; LXR ag: 0; hcDAF12 ag: 6.7*

What do the screens show for `O=C(/C=C/c1c(F)cccc1Cl)Nc1cccnc1`?
hcDAF-12 act: 7.1*; hgDAF-12 ag: 11*; DAX1 inh-1: 1; DAX1 inh-2: 3; ssDAF12 agonist: 1; LXR ag: 1; hcDAF12 ag: 6.8*

What do the screens show for `O=C(NC(=S)Nc1nc2c(ccc3ccccc32)s1)c1cccs1`?
hcDAF-12 act: 9.0*; hgDAF-12 ag: 6; DAX1 inh-1: -1; DAX1 inh-2: 1; ssDAF12 agonist: 0; LXR ag: 0; hcDAF12 ag: 5.9*

Results for Nc1[nH]c(C(=O)c2ccccc2)c(-c2ccccc2Cl)c1C(=O)NCCc1c[nH]c2ccccc12 ?
hcDAF-12 act: -2; hgDAF-12 ag: 0; DAX1 inh-1: -1; ssDAF12 agonist: 0

How did O=C(C1CCCN(S(=O)(=O)c2ccc(F)cc2)C1)N1CCN(Cc2ccccc2)CC1 (stereo unspecified) do in these assays?
hcDAF-12 act: 1; hgDAF-12 ag: -1; DAX1 inh-1: -2; ssDAF12 agonist: -2

Results for Clc1ccc([C@H]2OC[C@@]3(CNCc4ccccn4)CS[C@H](c4ccc(Cl)cc4)N23)cc1 ?
hcDAF-12 act: 1; hgDAF-12 ag: 1; DAX1 inh-1: 1; ssDAF12 agonist: -1

How did O=C1c2ccccc2S(=O)(=O)c2cc(N3CCOCC3)ccc21 do in these assays?
hcDAF-12 act: 6.6*; hgDAF-12 ag: 8; DAX1 inh-1: 3; DAX1 inh-2: 1; ssDAF12 agonist: 0; LXR ag: 1; hcDAF12 ag: 4

How did O=C(/C=C/c1ccc(-c2ccccc2[N+](=O)[O-])o1)c1ccco1 do in these assays?
hcDAF-12 act: 7.9*; hgDAF-12 ag: 4; DAX1 inh-1: 0; DAX1 inh-2: 1; ssDAF12 agonist: 0; LXR ag: 0; hcDAF12 ag: 2

Results for CCCCCN1CCCCC(NC(=O)c2ccccc2C)C1=O (stereo unspecified) ?
hcDAF-12 act: -2; hgDAF-12 ag: 4; DAX1 inh-1: 0; ssDAF12 agonist: -2

How did Cc1ccc(/C=c2/sc3n(c2=O)CCCN=3)o1 do in these assays?
hcDAF-12 act: 0; hgDAF-12 ag: 6; DAX1 inh-1: 1; DAX1 inh-2: 3; ssDAF12 agonist: -1

What do the screens show for `COc1cc(CC(=O)Nc2ccc3nc(SC)sc3c2)cc(OC)c1OC`?
hcDAF-12 act: 0; hgDAF-12 ag: 0; DAX1 inh-1: -1; DAX1 inh-2: 0; ssDAF12 agonist: -2

How did Cc1ccccc1OC1CCN(C(=O)C2CCC(=O)N(C3CCCC3)C2)CC1 (stereo unspecified) do in these assays?
hcDAF-12 act: -3; hgDAF-12 ag: -4; DAX1 inh-1: 0; DAX1 inh-2: 0; ssDAF12 agonist: -1

What do the screens show for `CCOc1ccc(/C=C2/Sc3ccc(C(=O)NCC4CCCO4)cc3N(C)C2=O)cc1OC` (stereo unspecified)?
hcDAF-12 act: -4; hgDAF-12 ag: -5; DAX1 inh-1: -2; DAX1 inh-2: 0; ssDAF12 agonist: -2

What do the screens show for `O=C(Nc1nccs1)C1Cc2ccccc2CN1S(=O)(=O)c1ccc(F)cc1` (stereo unspecified)?
hcDAF-12 act: 11*; hgDAF-12 ag: 12*; DAX1 inh-1: 3; DAX1 inh-2: 1; ssDAF12 agonist: 1; LXR ag: 1; hcDAF12 ag: 7.7*

What do the screens show for `CCc1ccccc1N(CC(=O)NC1CCCCC1)C(=O)CCCC(=O)Nc1ccccn1`?
hcDAF-12 act: -2; hgDAF-12 ag: 0; DAX1 inh-1: 0; DAX1 inh-2: 2; ssDAF12 agonist: -1

What do the screens show for `Cc1ccc(CNc2nc3ccccc3n2C)o1`?
hcDAF-12 act: 7.8*; hgDAF-12 ag: 12*; DAX1 inh-1: 1; DAX1 inh-2: 2; ssDAF12 agonist: 1.1*; LXR ag: 1; hcDAF12 ag: 8.3*

Results for COc1cc(NC(=O)C2CCCC2)c(OC)cc1Cl ?
hcDAF-12 act: 1; hgDAF-12 ag: 1; DAX1 inh-1: 0; DAX1 inh-2: 0; ssDAF12 agonist: -1

Results for Cc1ccc(-c2cc3nc(C)cc(NCc4ccco4)n3n2)cc1 ?
hcDAF-12 act: 8.5*; hgDAF-12 ag: 9; DAX1 inh-1: 3; DAX1 inh-2: 2; ssDAF12 agonist: 2.4*; LXR ag: 1; hcDAF12 ag: 6.2*

How did COC(=O)C1CN(CC(C)C)CCS(=O)(=O)N1Cc1cccc(Cl)c1 (stereo unspecified) do in these assays?
hcDAF-12 act: -1; hgDAF-12 ag: 0; DAX1 inh-1: 0; ssDAF12 agonist: -2
